An excerpt weighted towards active compounds, which were near 7.4% of everything screened.
NPC1 prom act = activators of NPC1 promoter | Huh7 NPC1 promoter luciferase reporter, 24 h | Potency, µM (doses to about 9.22 µM), for inactives: at the highest dose activation, usual class: activators | 320,000 compounds, 2.4% hits | AID 485313; further: % of control where 0% means no effect; nearly all actives have a fitted effect of over 60% in size
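Stably transfected Huh7 (NPC1 promoter→luciferase), 1500 cells/well in Opti-MEM + 10% FBS, 2 h settle, then compound 24 h at 37 °C. Luminescence after 10 min with Amplite reagent.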
Rab9 promoter act = Rab9 promoter activation | 320,000 compounds, 2.8% hits | Potency, µM (highest dose often 9.22 µM), for inactives: top-dose activation, negative = inhibition, actives largely listed as activators | Huh7 Rab9 promoter-luciferase reporter, luminescence, 24 h; further: % of control where 0% means no effect; nearly all actives have a fitted effect of over 60% in size
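Luciferase signal after 10 min detection reagent at ambient indicates Rab9 promoter upregulation; stably transfected Huh7 cells were treated 24 h with compound in DMSO at 37 °C, 5% CO2.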
ELG1 genotox = genotoxicity induction in ELG1-luciferase HEK293T cells; 330,000 compounds, 1.3% hits; HEK293T ELG1-luciferase reporter, luminescence, 16 h; Potency, µM (highest dose often 46 µM), for inactives: at the highest dose activity change, positive = activation, usual class: activators; further: % of control where 0% means no effect; nearly all actives have a fitted effect of over 60% in size
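ELG1-luciferase HEK293T cells, 2,000/well; compound pinned in; 16 hr, 37 °C, 5% CO2; ONE-Glo, 30 min RT; luminescence on CCD imager.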
FLuc modulator = inhibits or activates purified firefly luciferase, miR-21 counter-screen | AID 588342 | 360,000 compounds, 6.9% hits | purified FLuc, Km substrates, luminescence inhibition | Potency, µM (highest dose often 57.5 µM), inactives show at the highest dose activity change, negative = inhibition, actives largely listed as inhibitors;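 further: plate controls were vehicle for no effect and reference inhibitor for full effect; nearly all actives have a fitted effect of over 55% in size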
Target sequence (P08659 whole entry, looked up): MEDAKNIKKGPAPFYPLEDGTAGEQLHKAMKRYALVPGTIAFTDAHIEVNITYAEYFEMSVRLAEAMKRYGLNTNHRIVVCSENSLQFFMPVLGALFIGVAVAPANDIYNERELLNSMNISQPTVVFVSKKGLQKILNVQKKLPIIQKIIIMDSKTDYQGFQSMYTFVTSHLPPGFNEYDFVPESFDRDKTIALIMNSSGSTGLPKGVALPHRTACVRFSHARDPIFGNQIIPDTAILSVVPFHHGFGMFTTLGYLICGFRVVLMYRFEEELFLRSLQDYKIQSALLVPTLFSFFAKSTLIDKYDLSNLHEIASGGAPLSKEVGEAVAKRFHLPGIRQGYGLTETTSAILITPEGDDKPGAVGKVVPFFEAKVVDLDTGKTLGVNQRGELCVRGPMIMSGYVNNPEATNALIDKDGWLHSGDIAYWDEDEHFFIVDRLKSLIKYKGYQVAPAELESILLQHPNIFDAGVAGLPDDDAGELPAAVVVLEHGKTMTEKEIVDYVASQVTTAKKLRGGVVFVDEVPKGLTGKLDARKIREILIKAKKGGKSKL
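Purified P. pyralis luciferase (10nM final) with 10uM D-luciferin and 10uM ATP (Km levels) in 50mM Tris acetate pH 7.5, 10mM Mg acetate, 0.01% Tween-20, 0.05% BSA; qHTS 6-point titration, ~60 µM downward; luminescence read.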
SMN2 splice enh = increases expression of the SMN2 splice variant; HEK293 SMN2-luciferase splicing reporter, luminescence, 30-36 h; Potency, µM (series often up to 46.1 µM), inactives show at the highest dose activity change, positive = activation, hits mostly activators; 210,000 compounds, 2.8% hits; AID 1458; further: % of control where 0% means no effect; nearly all actives have a fitted effect of over 55% in size
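qHTS luciferase splicing reporter: luminescence rises when SMN2 exon 7 is included in transfected HEK293 cells. Compound exposure lasted 30-36 h at 37C, with 4.5 mM final sodium butyrate as control, followed by a ONE-Glo read.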
The depositor's hits bear a star; ? = inconclusive; · = no result given; [ ] = dose if it differs, or a comment. The call rests on the fitted dose curve; in most records, active means well fitted curve in the direction sought with a large enough effect; inconclusive means small, poorly fitted or top-dose-only effect, or another doubt; inactive means no such curve, though single readings can be large; an effect the other way counts as inactive or inconclusive. Potency means the concentration at half of the fitted maximal effect.

SMILES	NPC1 prom act	Rab9 promoter act	ELG1 genotox	FLuc modulator	SMN2 splice enh
COc1ccccc1CNc1ccc(-c2nc(C(C)C)no2)cc1[N+](=O)[O-]	·	·	·	12µM*	·
CC1CCc2c(sc3nc(SCC(=O)O)n(-c4ccccc4)c(=O)c23)C1 (stereo not drawn)	13%	2%	-1%	21µM*	·
COc1ccc(C2CC(=O)N(Cc3ccc(F)cc3)c3ccccc3S2)cc1OC (stereo not drawn)	·	·	·	0%	-42%
Cc1ccc(-n2ncc3c(N4CCCC4)ncnc32)c(C)c1	?	?	-7%	?	-17%
CCn1nnnc1SCC(=O)c1ccc(NC(C)=O)cc1	2%	26%	6%	-12%	-6%
O=C1C(c2cc(=O)c3ccccc3[nH]2)=C(O)c2ccccc21	1.6µM*	2.2µM*	8.2µM*	0.76µM*	1µM*
Cc1ccc(N=Nc2c(N)n(-c3ccccc3)[nH]c2=O)cc1	?	?	?	4.8µM*	?
CCOc1ncccc1C(=O)OCC(=O)Nc1ccc(-c2nc3ccc(C)cc3s2)cc1	0.45µM*	0.35µM*	7.3µM*	5.4µM*	1.6µM*
Cc1ccc(-c2csc(NC(=O)CSC3=NCCS3)n2)cc1	12%	18%	?	13µM*	19%
O=C(CNc1ccccc1)N/N=C/c1ccc2c(c1)OCCO2	2%	0%	1%	9.5µM*	?
C[C@H](CCC(=O)NCC(=O)O)C1CC[C@H]2[C@H]3C(C[C@H](O)[C@]12C)[C@@]1(C)CC[C@@H](O)C[C@H]1C[C@H]3O (stereo partly drawn)	·	·	·	·	7%
CCN1CCc2c(sc(-n3cccc3)c2C(C)NC(=O)Nc2cc(Cl)c(OC)cc2OC)C1 (stereo not drawn)	·	·	·	5%	·
O=C(Nc1ccccc1)c1ccc(-c2ccc(F)cc2)s1	?	?	7.3µM*	?	?
O=C(O)CSc1ccc(NC(=O)Nc2ccccc2F)cc1	-2%	2%	2%	12µM*	·
Cc1cccc(OC(=O)c2cc(-c3ccc4c(c3)OCCO4)on2)c1C	·	·	·	5.4µM*	·
C=CCCC(=O)Nc1nc(C)c(-c2csc(Nc3cccc(OC)c3)n2)s1	-3%	-10%	1%	?	-29%
CCOc1ccc(Nc2nc(N)nc(CSC(=S)N3CCOCC3)n2)cc1	2.8µM*	29%	5%	?	·
C/C(CC(=O)Nc1ccc([N+](=O)[O-])cc1)=N\NC(=O)c1ccccc1O	2%	-2%	-1%	12µM*	·
Cn1c(=O)c2sccc2n2c(CCC(=O)NCc3ccccc3)nnc12	·	·	·	2%	26%
CCOc1cc2sc(N3CCC(C(=O)Nc4ccc(C)cc4)CC3)nc2cc1Br	·	·	·	-9%	16µM*
CC(NC(=O)Cn1ncc2c3ccccc3n(Cc3ccc(F)cc3)c2c1=O)c1ccccc1 (stereo not drawn)	·	·	·	-2%	8%
Oc1cc2c(cc1O)C1c3ccc(O)c(O)c3OCC1(O)C2 (stereo not drawn)	1%	9%	1%	8.5µM*	-106%
Cc1nc(NC(=O)c2csc3ccccc23)sc1C	?	1.3µM*	?	0.85µM*	7.9µM*
CCOC(=O)C1=C(C)N(c2ccc(C)cc2)C(=O)/C1=C\c1ccc(O)c(OC)c1	-13%	-8%	2%	-11%	·
Cc1cc2nn(-c3ccc(F)cc3)nc2cc1N	2.5µM*	3.2µM*	1.6µM*	0.76µM*	·
SMILES	NPC1 prom act	Rab9 promoter act	ELG1 genotox	FLuc modulator	SMN2 splice enh
COc1ccc(/C=C2\SC(=Nc3ccccc3)NC2=O)cc1	-5%	4%	7%	7.6µM*	·
COc1ccc(S(=O)(=O)N(C)C[C@H]2Oc3c(cccc3N(C)C)C(=O)N([C@H](C)CO)C[C@@H]2C)cc1	·	·	-1%	·	·
O=C(Nc1ccc(Cl)cc1)N1CCSCC1	0%	-8%	1%	?	-7%
COc1cccc(NC(=O)CSc2nnc(C)s2)c1	0%	-4%	12%	5%	?
O=C(CSc1ncccc1C(=O)O)c1ccc2ccccc2c1	?	?	5%	9.5µM*	?
O=C(Nc1ccc2c(c1)CCCN2C(=O)c1ccccc1)c1ccccc1Br	-4%	-1%	-9%	?	·
Cc1cccc2c1OCC/C2=N\NC(=O)COc1ccccc1Cl	2.2µM*	3.2µM*	?	3.8µM*	22%
O=[N+]([O-])c1ccccc1/C=C/C=N/Nc1nc(N2CCCCC2)nc(N2CCCCC2)n1	-1%	-11%	-2%	0%	4%
CN(C)c1ccc(/C=C/c2nc3ccccc3c(=O)[nH]2)cc1	0.11µM*	0.089µM*	0.58µM*	0.21µM*	·
COC(=O)c1cc(C)nc2c1c(=O)nc(SCc1ccccc1C)n2C1CC1	·	·	·	-12%	·
Cc1ccccc1N1CCN(S(=O)(=O)Cc2ccccc2)CC1	1%	-1%	-2%	-14%	·
COc1ccc(CCNC(=O)CSc2nnc(-c3ccccc3)c3ccccc23)cc1OC	-3%	-6%	-3%	3%	2%
Cc1ccc(NCC(=O)c2ccc(C)cc2)cc1	28%	29%	?	9.5µM*	·
c1ccc(-c2nnc(OCC3CCCO3)c3ccccc23)cc1 (stereo not drawn)	-2%	3%	-1%	?	1%
CCCCNC(=S)NNC(=O)c1csc(CC)c1	0%	23%	2%	-14%	12%
Nc1cccc2cc(-c3ccccc3)oc12	4µM*	?	?	4.8µM*	·
COc1nc(-c2ccc(C)cc2)ccc1-c1noc(-c2ccco2)n1	?	?	?	19µM*	-8%
Cc1ccc(C(C)C)c(OCc2ccc(-c3nnco3)cc2)c1	5%	23%	?	-3%	-2%
CC(C)n1cnnc1SCC(=O)Nc1ccc(N2CCCCC2)cc1	-3%	2%	?	6µM*	·
O=C(NCCc1ccccc1)c1ccco1	?	?	?	?	13µM*
CCOC(=O)N1CCN(c2c(NCCCN3CCCCCC3)c(=O)c2=O)CC1	-4%	4%	2%	0%	19%
COc1cccc(/C=C/C(=O)OCC(=O)NCCCc2ccccc2)c1OC	·	·	3%	·	·
CSc1nc(-c2ccc(F)cc2)cc(=O)[nH]1	-2%	-1%	4%	?	18%
CN(c1ccc(F)cc1)S(=O)(=O)c1ccc(Cl)c(C(=O)NC2(C)CCS(=O)(=O)C2)c1 (stereo not drawn)	-3%	-7%	0%	1%	·
O=C1CCC(C(=O)N2CCCCO2)CN1CCc1ccccc1 (stereo not drawn)	?	?	?	17µM*	·
Cc1cccn2c(=O)nc(SCC(=O)Nc3ccc4c(c3)OCCO4)nc12	-5%	2%	2%	-10%	·
CCOC(=O)c1c(NC(=O)CN2C(=O)NC(C)(c3ccc(Cl)cc3)C2=O)sc(C(=O)NC)c1C (stereo not drawn)	1%	2%	-4%	-1%	6%
Nc1ccc(-c2nc3cc(N)ccc3n2CCO)cc1	1%	1%	0%	0%	·
O=C(COC(=O)c1ccccc1)NC1CCCC1	-3%	-8%[1.84 µM]	9%	17µM*	·

Compound activity deposited in PubChem BioAssay by National Center for Advancing Translational Sciences (NCATS).
